{
  "source": "PubChem BioAssay AID1159580",
  "about": "(chemical genetic matrix, 2015)",
  "assay": "chemical genetic growth profiling, strain panel (AID 1159580);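 note: tested at 20 µM; growth read once vehicle control cultures reached saturation at 30 °C; 1 = growth at the plate median or of vehicle wells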",
  "conditions": "S. cerevisiae deletion strains, growth OD",
  "note": "Where “and” joins values, the source holds several entries; their conditions need not be identical. Identical values can stand only once. The whole screen tested about 5,500 compounds, of which about 2,000 (36%) were called active. Not shown: some 18% with an inconclusive outcome. The list shows a part of the results. A number with no mark means an inactive call. Cut-off read from the data, not from the text of the source: active = normalized growth mostly below about 0.91 (no sharp cut-off); inconclusive = no clear call, values can overlap the other calls; inactive = mostly above about 0.92.",
  "data": [
    {"smiles": "O=C1c2ccccc2C(=O)c2ccccc21", "values": [
      {"measurement": "normalized growth", "setting": "locus YAL013W, strain DEP1, stronger effect = lower value", "result": 1},
      {"measurement": "normalized growth", "setting": "locus YAL021C, strain ccr4, stronger effect = lower value", "result": 0.97},
      {"measurement": "normalized growth", "setting": "locus YAL026C, strain drs2, stronger effect = lower value", "result": 0.969},
      {"measurement": "normalized growth", "setting": "locus YAL030W, strain snc1, stronger effect = lower value", "result": 0.995},
      {"measurement": "normalized growth", "setting": "locus YBL061C, strain skt5, stronger effect = lower value", "result": 0.986},
      {"measurement": "normalized growth", "setting": "locus YBR009C, strain hhf1, stronger effect = lower value", "result": 0.96},
      {"measurement": "normalized growth", "setting": "locus YBR021W, strain FUR4, stronger effect = lower value", "result": 1.15},
      {"measurement": "normalized growth", "setting": "locus YBR023C, strain chs3, stronger effect = lower value", "result": 0.982},
      {"measurement": "normalized growth", "setting": "locus YBR171W, strain sec66, stronger effect = lower value", "result": 0.978},
      {"measurement": "normalized growth", "setting": "locus YBR229C, strain ROT2, stronger effect = lower value", "result": 0.999},
      {"measurement": "normalized growth", "setting": "locus YBR231C, strain swc5, stronger effect = lower value", "result": 0.963},
      {"measurement": "normalized growth", "setting": "locus YBR279W, strain paf1, stronger effect = lower value", "result": 0.975},
      {"measurement": "normalized growth", "setting": "locus YCL011C, strain gbp2, stronger effect = lower value", "result": 0.989},
      {"measurement": "normalized growth", "setting": "locus YCL016C, strain dcc1, stronger effect = lower value", "result": 0.957},
      {"measurement": "normalized growth", "setting": "locus YCL029C, strain bik1, stronger effect = lower value", "result": 0.994},
      {"measurement": "normalized growth", "setting": "locus YCL069W, strain vba3, stronger effect = lower value", "result": 0.998},
      {"measurement": "normalized growth", "setting": "locus YCR088W, strain abp1, stronger effect = lower value", "result": 1.01},
      {"measurement": "normalized growth", "setting": "locus YDL005C, strain med2, stronger effect = lower value", "result": 0.999},
      {"measurement": "normalized growth", "setting": "locus YDL035C, strain GPR1, stronger effect = lower value", "result": 0.949},
      {"measurement": "normalized growth", "setting": "locus YDL040C, strain nat1, stronger effect = lower value", "result": 0.988},
      {"measurement": "normalized growth", "setting": "locus YDL074C, strain BRE1, stronger effect = lower value", "result": 0.91},
      {"measurement": "normalized growth", "setting": "locus YDL101C, strain DUN1, stronger effect = lower value", "result": 0.985},
      {"measurement": "normalized growth", "setting": "locus YDL134C, strain PPH21, stronger effect = lower value", "result": 0.995},
      {"measurement": "normalized growth", "setting": "locus YDL185W, strain tfp1, stronger effect = lower value", "result": 0.981},
      {"measurement": "normalized growth", "setting": "locus YDL192W, strain arf1, stronger effect = lower value", "result": 0.99},
      {"measurement": "normalized growth", "setting": "locus YDR001C, strain nth1, stronger effect = lower value", "result": 0.993},
      {"measurement": "normalized growth", "setting": "locus YDR069C, strain doa4, stronger effect = lower value", "result": 0.984},
      {"measurement": "normalized growth", "setting": "locus YDR101C, strain arx1, stronger effect = lower value", "result": 0.989},
      {"measurement": "normalized growth", "setting": "locus YDR137W, strain rgp1, stronger effect = lower value", "result": 0.947},
      {"measurement": "normalized growth", "setting": "locus YDR150W, strain NUM1, stronger effect = lower value", "result": 0.969},
      {"measurement": "normalized growth", "setting": "locus YDR159W, strain sac3, stronger effect = lower value", "result": 1.01},
      {"measurement": "normalized growth", "setting": "locus YDR162C, strain NBP2, stronger effect = lower value", "result": 0.921},
      {"measurement": "normalized growth", "setting": "locus YDR195W, strain ref2", "result": "1.24 [resistant] (active)"},
      {"measurement": "normalized growth", "setting": "locus YDR297W, strain sur2, stronger effect = lower value", "result": 0.993},
      {"measurement": "normalized growth", "setting": "locus YDR318W, strain mcm21, stronger effect = lower value", "result": 0.975},
      {"measurement": "normalized growth", "setting": "locus YDR334W, strain swr1, stronger effect = lower value", "result": 0.974},
      {"measurement": "normalized growth", "setting": "locus YDR335W, strain msn5, stronger effect = lower value", "result": 0.966},
      {"measurement": "normalized growth", "setting": "locus YDR388W, stronger effect = lower value", "result": 1},
      {"measurement": "normalized growth", "setting": "locus YDR392W, strain spt3, stronger effect = lower value", "result": 0.842},
      {"measurement": "normalized growth", "setting": "locus YDR502C, strain sam2, stronger effect = lower value", "result": 0.991},
      {"measurement": "normalized growth", "setting": "locus YEL003W, strain gim4, stronger effect = lower value", "result": 0.981},
      {"measurement": "normalized growth", "setting": "locus YEL037C, strain rad23, stronger effect = lower value", "result": 0.982},
      {"measurement": "normalized growth", "setting": "locus YEL061C, strain CIN8 (second series), stronger effect = lower value", "result": 0.991},
      {"measurement": "normalized growth", "setting": "locus YEL061C, strain CIN8, stronger effect = lower value", "result": 1.01},
      {"measurement": "normalized growth", "setting": "locus YER015W, strain faa2, stronger effect = lower value", "result": 0.957},
      {"measurement": "normalized growth", "setting": "locus YER016W, strain bim1, stronger effect = lower value", "result": 0.992},
      {"measurement": "normalized growth", "setting": "locus YER110C, stronger effect = lower value", "result": 0.986},
      {"measurement": "normalized growth", "setting": "locus YER111C, strain swi4, stronger effect = lower value", "result": 1},
      {"measurement": "normalized growth", "setting": "locus YER155C, strain BEM2 (second series), stronger effect = lower value", "result": 0.968},
      {"measurement": "normalized growth", "setting": "locus YER155C, strain BEM2, stronger effect = lower value", "result": 1.02},
      {"measurement": "normalized growth", "setting": "locus YER167W, strain BCK2, stronger effect = lower value", "result": 0.976},
      {"measurement": "normalized growth", "setting": "locus YFR010W, strain ubp6, stronger effect = lower value", "result": 0.982},
      {"measurement": "normalized growth", "setting": "locus YGL078C, strain dbp3, stronger effect = lower value", "result": 0.978},
      {"measurement": "normalized growth", "setting": "locus YGL086W, strain mad1, stronger effect = lower value", "result": 0.967},
      {"measurement": "normalized growth", "setting": "locus YGL167C, strain pmr1, stronger effect = lower value", "result": 0.963},
      {"measurement": "normalized growth", "setting": "locus YGL173C, strain kem1, stronger effect = lower value", "result": 0.997},
      {"measurement": "normalized growth", "setting": "locus YGL227W, strain vid30, stronger effect = lower value", "result": 1},
      {"measurement": "normalized growth", "setting": "locus YGL240W, strain doc1, stronger effect = lower value", "result": 1},
      {"measurement": "normalized growth", "setting": "locus YGL248W, strain PDE1, stronger effect = lower value", "result": 1.01},
      {"measurement": "normalized growth", "setting": "locus YGL253W, strain hxk2, stronger effect = lower value", "result": 0.968},
      {"measurement": "normalized growth", "setting": "locus YGR078C, strain PAC10, stronger effect = lower value", "result": 0.963},
      {"measurement": "normalized growth", "setting": "locus YGR135W, strain pre9, stronger effect = lower value", "result": 0.994},
      {"measurement": "normalized growth", "setting": "locus YGR229C, strain SMI1, stronger effect = lower value", "result": 0.854},
      {"measurement": "normalized growth", "setting": "locus YGR252W, strain gcn5, stronger effect = lower value", "result": 1.01},
      {"measurement": "normalized growth", "setting": "locus YHR013C, strain ard1, stronger effect = lower value", "result": 0.974},
      {"measurement": "normalized growth", "setting": "locus YHR027C, strain rpn1, stronger effect = lower value", "result": 0.965},
      {"measurement": "normalized growth", "setting": "locus YHR030C, strain SLT2, stronger effect = lower value", "result": "1.01 and 1.02"},
      {"measurement": "normalized growth", "setting": "locus YHR079C, strain IRE1 (second series), stronger effect = lower value", "result": 0.994},
      {"measurement": "normalized growth", "setting": "locus YHR079C, strain IRE1, stronger effect = lower value", "result": 1.04},
      {"measurement": "normalized growth", "setting": "locus YHR094C, strain hxt1, stronger effect = lower value", "result": 0.98},
      {"measurement": "normalized growth", "setting": "locus YHR129C, strain ARP1, stronger effect = lower value", "result": 1},
      {"measurement": "normalized growth", "setting": "locus YHR142W, strain chs7, stronger effect = lower value", "result": 0.93},
      {"measurement": "normalized growth", "setting": "locus YHR200W, strain rpn10, stronger effect = lower value", "result": 0.988},
      {"measurement": "normalized growth", "setting": "locus YIL066C, strain RNR3, stronger effect = lower value", "result": 0.95},
      {"measurement": "normalized growth", "setting": "locus YIL073C, strain SPO22, stronger effect = lower value", "result": 0.832},
      {"measurement": "normalized growth", "setting": "locus YIL125W, strain kgd1, stronger effect = lower value", "result": 0.989},
      {"measurement": "normalized growth", "setting": "locus YIR030C, strain dcg1, stronger effect = lower value", "result": 0.998},
      {"measurement": "normalized growth", "setting": "locus YJL092W, strain hpr5, stronger effect = lower value", "result": 0.992},
      {"measurement": "normalized growth", "setting": "locus YJL095W, strain BCK1 (second series), stronger effect = lower value", "result": 1},
      {"measurement": "normalized growth", "setting": "locus YJL095W, strain BCK1, stronger effect = lower value", "result": "0.994 and 1.03"},
      {"measurement": "normalized growth", "setting": "locus YJL115W, strain asf1, stronger effect = lower value", "result": 0.998},
      {"measurement": "normalized growth", "setting": "locus YJL129C, strain trk1, stronger effect = lower value", "result": 1.07},
      {"measurement": "normalized growth", "setting": "locus YJL134W, strain LCB3, stronger effect = lower value", "result": 0.988},
      {"measurement": "normalized growth", "setting": "locus YJL154C, strain vps35, stronger effect = lower value", "result": 1},
      {"measurement": "normalized growth", "setting": "locus YJL164C, strain tpk1, stronger effect = lower value", "result": 0.975},
      {"measurement": "normalized growth", "setting": "locus YJL166W, strain qcr8, stronger effect = lower value", "result": 1},
      {"measurement": "normalized growth", "setting": "locus YJL168C, strain set2, stronger effect = lower value", "result": 1},
      {"measurement": "normalized growth", "setting": "locus YJL187C, strain SWE1 (second series), stronger effect = lower value", "result": 0.982},
      {"measurement": "normalized growth", "setting": "locus YJL187C, strain SWE1, stronger effect = lower value", "result": 0.989},
      {"measurement": "normalized growth", "setting": "locus YJR043C, strain POL32, stronger effect = lower value", "result": 0.958},
      {"measurement": "normalized growth", "setting": "locus YJR066W, strain TOR1, stronger effect = lower value", "result": 0.982}
    ]}
  ]
}
